FMDV FLuc – FMDV antiviral activity by firefly signal | 120,000 tested, 0.23% active | Potency, µM (titrated, usually from 57.5 µM), for the others: at the highest dose activity change, negative = inhibition, usual class: inhibitors | FMDV antiviral cell assay, firefly luciferase signal; also: nearly all actives have a fitted effect of over 60% in size
FMDV RLuc – FMDV antiviral activity by Renilla signal | AID 1745857 | Potency, µM (doses to about 57.5 µM), without a hit: top-dose activity change, negative = inhibition, usual class: inhibitors | FMDV replicon cells, Renilla luciferase signal | 120,000 tested, 0.32% active; also: nearly all actives have a fitted effect of over 55% in size
Starred values were filed as active, the others as inactive; ? = inconclusive; ! = not active in a repeat. Compounds with a hit are over-represented: about 0.51% of the library has one in this group of screens. Calls follow the shape of the full dose curve. % is scaled to controls: 0 for no effect and ±100 for the full control effect; potency is read from the fitted curve at half-maximal effect.

SMILES | FMDV FLuc | FMDV RLuc
CCCCOC(=O)c1cccc(NC(=O)c2cc3ccccc3o2)c1 | 8.91µM* | -12.9%
CCCC(=O)Nc1nnc(SCc2cc(=O)c3ccc(C)cc3[nH]2)s1 | 2.51µM* | 2µM*
CCCn1nc(C(=O)Nc2ncc(Cc3cccc(Cl)c3)s2)ccc1=O | 28.2µM* | ?
Cn1c(C2=C(O)CN(c3ccc(C(=O)O)cc3)C2=N)nc2ccccc21 | -2.7% | -5.6%
Fc1ccc(-c2csc(NCc3ccco3)n2)cc1F | 231.0% | 16.2%
Cc1ccnc(NS(=O)(=O)c2ccc(NC(=O)c3nc(SC(C)C)ncc3Cl)cc2)n1 | -5.4% | -13.3%
Cc1oc(-c2cccs2)nc1CC(=O)Nc1ccc(F)cc1F | 5.1% | 28.8%
CC(C)OC(=O)/C(C#N)=C\c1ccc(O)c(Br)c1 | -2.2% | ?
COc1cccc(Nc2nc3ccccc3nc2NS(=O)(=O)c2cccc(Cl)c2)c1 | ? | 32.5%
N#Cc1ccc(C(=O)Nc2ccc3nc(CCc4ccccc4)[nH]c3c2)cc1 | -6.9% | -10.4%
Cc1ccc(C)c(-c2csc(Nc3ccc(S(=O)(=O)Nc4nc(C)cc(C)n4)cc3)n2)c1 | -20.5% | 61.9%
COc1ccc(-c2cnnn2-c2ccc(NC(=O)c3ccc(S(=O)(=O)N(C)C)cc3)cc2)cc1 | ? | 6.31µM*
COc1cc(OC)c(NC2CCOC2=O)cc1Cl (stereo unspecified) | 7.6% | 7.9%
CCN(CC)S(=O)(=O)c1cc(-c2onc(C)c2C)ccc1OC | -8.9% | 101.0%
Cc1ccc(-n2c(=O)c3cccnc3n2CC(=O)Nc2ccc(Cl)cc2)cc1 | 27.3% | -11.5%
COc1ccc(NC(=O)c2ccc3c(c2)NC(=O)CS3)cn1 | 68.3% | -0.1%
CC(c1ccccc1)N(C)C(=O)CSc1nc2ccccc2o1 (stereo unspecified) | 68.9% | 46.7%
NC(=O)NC(=O)COC(=O)c1ccccc1Br | 43.0% | 0.9%
CCOC(=O)Cc1cc(=O)n2[nH]c(NCc3cccc(C)c3)nc2n1 | 42.5% | 21.4%
COc1cccc(C2C3=C(CC(C)(C)CC3=O)Nc3cc4c(cc32)OCO4)c1OC (stereo unspecified) | -4.4% | 14.1%
O=C(NNC(=S)Nc1ccccc1)c1ccccc1Br | 146.7% | 264.9%
CCc1ccc(OCc2nnc(SCc3cc(=O)c4ccccc4[nH]3)n2CC)cc1 | ? | 15.8µM*
CCc1c(C)sc(NC(=O)C(C)(C)C)c1C#N | 8.5% | 30.2%
CCOc1ccc2nc(N(Cc3cccnc3)C(=O)c3cccs3)sc2c1 | 55.4% | 3.8%
CCc1ccc(-c2nc(SCC(=O)N3CCCC3c3ccc4c(c3)OCCCO4)n[nH]2)cc1 (stereo unspecified) | ? | 28.2µM*
SMILES | FMDV FLuc | FMDV RLuc
COCCn1c(=O)c2sccc2n(CC(=O)NC2CCCCC2)c1=O | 27.0% | 4.9%
Cc1cc(N2CCCCC2)nc(Nc2ccc(NC(=O)Cc3ccccc3)cc2)n1 | 14.1µM* | 12.6µM*
Cc1ccc(Cl)cc1-n1ncc2c(NC3CCCCC3)ncnc21 | ? | 25.1µM*!
CCCOP(=O)(OCCC)c1nc(-c2ccccc2)oc1NC | 16.0% | 33.8%
COc1ccc(C2CC(=O)Nc3cc4c(cc32)OCO4)c(OC)c1 (stereo unspecified) | 16.2% | -7.0%
Cc1ccc(NC(=O)Cn2c(=O)oc3cc(S(=O)(=O)N4CCCCC4)ccc32)c(C)c1 | ? | 8.91µM*
Nc1nccnc1C(=O)NCc1ccc(N2CCCCC2)nc1 | ? | 5.62µM*
O=C(Cc1ccccc1)NC1CCN(c2ccc(S(=O)(=O)C(F)(F)F)cc2)CC1 | 3.16µM* | 3.55µM*
N#CC1=C(N)Oc2c(c(=O)[nH]c3ccccc23)C1c1ccccc1 (stereo unspecified) | 3.7% | 3.6%
CCC1CN(C(=O)N2CCC(C(=O)N3CCN(c4cc(C)ccc4C)CC3)CC2)c2ccccc2O1 (stereo unspecified) | 20µM* | ?
CCN(CC)CCCNc1oc(-c2cccc(C)c2)nc1C#N | 23.2% | 6.0%
CCC1CCCCN1C(=O)Cn1c(=O)n(-c2ccc(F)c(C)c2)c(=O)c2sccc21 (stereo unspecified) | 17.0% | 7.0%
CCOc1ccccc1NC(=O)NCc1ccc2c(c1)CCN2C(=O)c1ccccc1 | 8.91µM* | 7.08µM*
CC1Sc2c(C(C)(C)C)cc(C(C)(C)C)c(O)c2OC1=O (stereo unspecified) | -6.2% | -15.4%
COc1cccc2sc(N3CCN(C(=O)CCS(=O)(=O)c4ccc(F)cc4)CC3)nc12 | 35.5µM* | ?
CCc1ccc(Nc2c3c(nc4ccccc24)CCC3)cc1 | 25.1µM* | ?
COc1cc(C2Nc3ccccc3-n3cc4c(=O)n(C)c(=O)n(C)c4c32)ccc1O (stereo unspecified) | 3.4% | 3.0%
Cc1ccc(Cl)cc1N1CCN(S(=O)(=O)c2ccc3c(c2)NC(=O)CCS3)CC1 | -19.0% | -13.1%
O=c1c2cnc(N3CCc4ccccc4C3)nc2ccn1-c1cc(Cl)cc(Cl)c1 | 64.8% | 1.6%
CCOC(=O)c1sc(Nc2cc(C)ccc2C)nc1C(F)(F)F | -1.7% | 2.2%
C=C(C)COc1ccc2c(=O)c(Oc3ccc(OC)cc3)c(C)oc2c1 | 45.5% | 22.1%
COC(=O)CC(NC(=O)c1cc(C)nc2c1cnn2C(C)C)c1ccc(Br)cc1 (stereo unspecified) | -7.5% | 29.9%
Cc1cccc(CN2CCCN(c3cccc(C(=O)N4CCN(c5ccccc5)CC4)c3)C2=O)c1 | ? | 10µM*
CC1=C2C(=O)CC(c3ccc(Cl)cc3)CC2=Nc2ccccc2N1 (stereo unspecified) | 8.91µM* | 10µM*
O=[N+]([O-])c1ccc(C(=C(c2ccccc2)c2ccccc2)c2ccc([N+](=O)[O-])cc2)cc1 | 2.51µM* | 3.16µM*
SMILES | FMDV FLuc | FMDV RLuc
COc1ccccc1OCCn1cc(C(=O)C2CC2)c2ccccc21 | 3.1% | -12.3%
COC(=O)c1c(NC(=O)c2ccccc2Cl)sc2c1CCC(C)C2 (stereo unspecified) | 32.4% | 1.8%
CCC1c2ccsc2CCN1C(=O)COc1ccc2c(C)cc(=O)oc2c1 (stereo unspecified) | -2.9% | -4.9%
CCOc1ccc(C(C)=O)cc1COc1ccc2c(CC)cc(=O)oc2c1 | -2.4% | -5.0%
Cc1ccccc1CNC(=O)CN1C(=O)CCCc2ccccc21 | 113.9% | 31.6µM*
Cn1nc(CC(=O)Nc2cccc(OC(=O)c3ccc(Cl)cc3)c2)c2ccccc2c1=O | -12.5% | -9.5%
Cc1cc(N2CCOCC2)nc(N2CCN(C(=O)Nc3ccccc3)CC2)n1 | 0.0% | -3.8%
O=[N+]([O-])c1ccc(/C=C/c2ccccc2)cc1 | 31.3% | 8.0%
Cc1nc2cc(F)ccc2cc1C(=O)NCc1ccc(C(=O)N2CCCC2)cc1 | 6.31µM* | 2.51µM*
CCc1cc2c(=O)c(Oc3ccc(I)cc3)c(C(F)(F)F)oc2cc1OC(=O)c1ccc(Br)cc1 | 6.1% | 12.1%
Clc1ccc(-n2ncc3c(NC4CCCCCCCCCCC4)ncnc32)cc1 | 4.8% | -4.9%
CCNC(=O)CNC(=O)Cn1c(-c2ccccc2)cc2ccccc21 | 6.7% | 10.5%
Cc1cc(C)cc(NC(=O)Cc2c[nH]c3ccccc23)c1 | 5.6% | -1.6%
CCN1CCN(c2ncnc3c2cnn3-c2cc(Cl)ccc2C)CC1 | -10.7% | -12.3%
Cc1ccc(Cl)cc1-n1ncc2c(N3CCN(Cc4ccccc4)CC3)ncnc21 | 22.4µM* | 35.5µM*
CN(Cc1ccccc1)C1CCN(Cc2ccc(Cl)cc2)CC1 | 1.8% | -3.1%
Cc1ccc2cc(C(=O)NCc3ccc(N4CCC(C)CC4)nc3)c(C)nc2c1 | ? | 1µM*
Cc1ccc2[nH]c(C(=O)NCCOc3ccccc3)cc2c1 | 189.7% | 10.2%
CCC(=O)Nc1nnc(SCc2cc(=O)c3cc(C)ccc3[nH]2)s1 | -1.4% | -17.0%
Cc1nnsc1C(=O)Nc1ccc(S(=O)(=O)N2CCCCC2)cc1 | -8.9% | -2.9%

Screening data (PubChem BioAssay)
